Structures are written as SMILES. Records with an inconclusive call do not appear. Values without a mark were called inactive. The source made the active and inactive calls. The call rests on the fitted dose curve; in most records, active means well fitted inhibition curve with a large enough effect; inconclusive means small, poorly fitted or top-dose-only effect; inactive means no such curve, though single readings can be large or run the other way.
Potency means the concentration at half of the fitted maximal effect.

Sequence of Protein phosphatase 1D (Homo sapiens) (O15297 whole entry, looked up): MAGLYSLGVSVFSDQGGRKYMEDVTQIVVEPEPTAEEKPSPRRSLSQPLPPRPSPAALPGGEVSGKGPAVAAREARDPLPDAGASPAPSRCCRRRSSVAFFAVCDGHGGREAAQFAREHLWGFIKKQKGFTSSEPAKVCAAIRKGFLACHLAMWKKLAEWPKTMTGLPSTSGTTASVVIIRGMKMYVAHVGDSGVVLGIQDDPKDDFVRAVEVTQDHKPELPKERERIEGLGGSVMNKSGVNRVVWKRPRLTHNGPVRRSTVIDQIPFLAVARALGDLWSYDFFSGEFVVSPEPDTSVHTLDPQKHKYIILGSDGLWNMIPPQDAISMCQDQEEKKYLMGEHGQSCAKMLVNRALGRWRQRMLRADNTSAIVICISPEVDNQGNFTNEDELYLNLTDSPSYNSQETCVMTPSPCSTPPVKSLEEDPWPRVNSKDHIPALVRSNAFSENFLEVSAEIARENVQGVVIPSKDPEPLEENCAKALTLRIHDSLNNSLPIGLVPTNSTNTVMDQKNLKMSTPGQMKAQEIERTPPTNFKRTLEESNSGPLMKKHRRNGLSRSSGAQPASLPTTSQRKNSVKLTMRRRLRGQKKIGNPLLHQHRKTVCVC

The assay addresses Protein phosphatase 1D (Homo sapiens) (UniProt O15297). The assay is described as follows: RapidFire Mass Spectrometry qHTS Assay for Modulators of WT P53-Induced Phosphatase 1 (WIP1) (AID 1347424). As to conditions: WIP1 dephosphorylation of phosphopeptide, RapidFire MS; series mostly up to 63 µM; activity change, negative = inhibition: at the top concentration. The text has this:
Assay Provider (PI): Nathan Coussens Ph. D.
National Center for Advancing Translational Sciences (NCATS), Rockville, MD
National Institute of Health (NIH), Bethesda, Maryland
WT P53-Induced Phosphatase 1 (WIP1) is a member of the magnesium-dependent serine/threonine protein phosphatase (PPM) family and is induced by P53 in response to DNA damage. In several human cancers, the WIP1 protein is overexpressed, which is generally associated with a worse prognosis. Although WIP1 is an attractive therapeutic target, no potent, selective, and bioactive small-molecule modulator with favorable pharmacokinetics has been reported. Phosphatase enzymes are among the most challenging targets for small molecules because of the difficulty of achieving both modulator selectivity and bioavailability. Another major obstacle has been the availability of robust and physiologically relevant phosphatase assays that are suitable for high-throughput screening.
Here, we describe two orthogonal biochemical WIP1 activity assays that utilize phosphopeptides from native WIP1 substrates. We optimized a RapidFire MS assay to quantify the enzymatically dephosphorylated peptide reaction product in a 384-well format. Additionally, a redshifted Rhodamine-PBP fluorescence assay was optimized in a 1,536-well format to enable real-time WIP1 activity measurements through the detection of the orthogonal reaction product, Pi. We validated these two optimized assays by quantitative high-throughput screening against the National Center for Advancing Translational Sciences (NCATS) Pharmaceutical Collection and used secondary assays to confirm and evaluate inhibitors identified in the primary screen.
SEQUENCE No. (e.g., 1, 2, 3, etc.); […] (e.g., Cells, Incubation, Reagent, etc.); VALUE; DESCRIPTION
1; Reagent; 50 uL; dispensed assay buffer: 0.1% formic acid in water (10 uL : 40 uL) solution in column 1
3; Library Compounds; 63 nL; library compounds in DMSO, columns 3-24
4; Control Compounds; 63 nL; DMSO in wells I-P, columns 1-2, GSK830371 (10 uM, final) in wells A-H, column 2
5; Time; 1 hr; incubation
6; Substrate; 2 uL; VEPPL-pS-QETFS (10 uM) in assay buffer, column 2-24
7; Time; 5 min; incubation
8; Reagent; 2 uL; 0.5% formic acid in water, columns 2-24
9; Reagent; 38 uL; VEPPL-S-QETF*S in 0.1% formic acid, columns 2-24
10; Detection; mass spec; RapidFire mass spectrometry
NOTES (numbers refer to sequence above)
1, 2, 6; dispensed reagent in White Nunc 384-well PP microplates (264573); assay buffer: 50 mM Tris-HCl pH 7.5, 30 mM MgCl2, 1 mM TCEP, 0.1 mM EGTA, 75 ug/mL BSA.
2, 6, 8, 9; Dispensed with BioRaptr (Beckman Coulter)
2, 6, 9; Final concentrations: 10 nM WIP1; 2 uM VEPPL-pS-QETFS; 1 uM VEFFL-S-QETF*S
3 & 4; Kalypsys Pintool transfer (Wako USA), Tip wash sequence: water, DMSO, methanol, 20 sec vacuum dry.
5 & 7; incubation at room temperature
10; RapidFire mass spectrometry read using the Agilent RapidFire 360 (Clausse, 2019)
Clausse V, et al. Physiologically relevant orthogonal assay for the discovery of small-molecule modulators of WIP1 […] in high-throughput screens. J Biol Chem. 2019, 294(46): 17654-17668. doi:10.1074/jbc.RA119.010201
A general note: qHTS replaces the single test concentration by a dilution series.
On to `C#CCN(C)[C@H](C)Cc1ccccc1`, for which the “activity change, negative = inhibition” value is -1.89%.

In the case of `O=c1[nH]c2ccccc2n1CCCN1CCC(n2c(=O)[nH]c3cc(Cl)ccc32)CC1`, the “activity change, negative = inhibition” value is 4.04%.

As for `NP(N)(=O)NC(=O)c1ccc(F)cc1`, the “activity change, negative = inhibition” value was 1.17%.

In the case of `CN1C[C@H](CNC(=O)OCc2ccccc2)C[C@@H]2c3cccc4c3c(cn4C)C[C@H]21`, the “activity change, negative = inhibition” value was 21.6%.

For `O=C1NCN(c2ccccc2)C12CCN(CC1COc3ccccc3O1)CC2` (stereo not given), the “activity change, negative = inhibition” value was 8.39%.

In the case of `CC(C)(C)NCC(O)c1cc(Cl)c(N)c(Cl)c1` (stereo not given), the “activity change, negative = inhibition” value is 20.8%.

In the case of `CC1NCCOC1c1ccccc1` (stereo not given), the “activity change, negative = inhibition” value is 6.79%.

Regarding `C=C1CC[C@@]2(O)[C@H]3Cc4ccc(O)c5c4[C@@]2(CCN3CC2CC2)[C@H]1O5`, the “activity change, negative = inhibition” value is -3.78%.

In the case of `Cn1c(CCCC(=O)O)nc2cc(N(CCCl)CCCl)ccc21`, the “activity change, negative = inhibition” value is -8.92%.

As for `NCC(O)c1ccc(O)cc1` (stereo not given), the “activity change, negative = inhibition” value was -0.714%.

`O=C(O)c1ccc2[nH]cc(CCCCN3CC=C(c4ccccc4)CC3)c2c1`: the “activity change, negative = inhibition” value is -17.3%.

As for `Cc1cccc(C)c1NC(=O)CN1CCCC1=O`, the “activity change, negative = inhibition” value was -7.6%.

On to `CCC(COC(=O)c1cc(OC)c(OC)c(OC)c1)(c1ccccc1)N(C)C` (stereo not given), for which the “activity change, negative = inhibition” value is 67%.

With `c1ccc2c(c1)OCC(C1=NCCN1)O2` (stereo not given), the “activity change, negative = inhibition” value is 5.91%.

Turning to `CCCN1CCC[C@@H]2Cc3[nH]ncc3C[C@H]21`, the “activity change, negative = inhibition” value was -3.17%.

In the case of `O=P1(NCCCl)OCCCN1CCCl` (stereo not given), the “activity change, negative = inhibition” value is -0.91%.

Take `CC(C)(C)CC(C)(C)c1ccc(O)cc1`: the Potency result is “inactive”.

For the compound `CCC1(C2=NCCN2)Cc2ccccc2O1` (stereo not given), the “activity change, negative = inhibition” value is 0.449%.

Regarding `CN1CCN(C(=O)O[C@H]2c3nccnc3C(=O)N2c2ccc(Cl)cn2)CC1`, the “activity change, negative = inhibition” value is -7.95%.

In the case of `CCCC1CCCCN1` (stereo not given), the “activity change, negative = inhibition” value was 5.36%.

As for `CCCC(C)(COC(N)=O)COC(=O)NC(C)C` (stereo not given), the “activity change, negative = inhibition” value was -0.594%.

As for `CC(=O)[C@H]1CC[C@H]2[C@@H]3CC[C@H]4C[C@H](O)CC[C@]4(C)[C@H]3C(=O)C[C@]12C`, the “activity change, negative = inhibition” value was 6.09%.

For `CC[C@@H](CO)NC(=O)[C@@H]1C=C2c3cccc4c3c(cn4C)C[C@H]2N(C)C1`, the “activity change, negative = inhibition” value was -7.69%.

With `N[C@@H](Cc1ccc(Oc2cc(I)c(O)c(I)c2)c(I)c1)C(=O)O`, the Potency is 12.6 µM (active).

`Oc1ccc(Cl)cc1Cc1ccccc1`: the “activity change, negative = inhibition” value is -29.3%.

Turning to `Cc1ccc2c(c1)C1CN(C)CCC1N2` (stereo not given), the “activity change, negative = inhibition” value was -5.78% [at 26.6 µM].

Turning to `O=C1CC[C@@]2(O)[C@H]3Cc4ccc(O)c5c4[C@@]2(CCN3CC2CC2)[C@H]1O5`, the “activity change, negative = inhibition” value was 1.15%.

Consider `Oc1cc(Cl)ccc1Oc1ccc(Cl)cc1Cl`, for which the “activity change, negative = inhibition” value was -0.533%.

As to `Cc1ccc(-c2nc3ccc(C)cn3c2CC(=O)N(C)C)cc1`, the “activity change, negative = inhibition” value was 3.87%.

As for `CC(=O)[C@H]1CC[C@H]2[C@@H]3CC[C@H]4C[C@](C)(O)CC[C@]4(C)[C@H]3CC[C@]12C`, the “activity change, negative = inhibition” value was 19.9%.

For `Clc1ccc(CCC(Cn2ccnc2)Sc2c(Cl)cccc2Cl)cc1` (stereo not given), the “activity change, negative = inhibition” value was 54.3%.

With `C[C@]12CC[C@H]3[C@@H](CCC4=CC(=O)CC[C@@H]43)[C@@H]1CC[C@@H]2OC(=O)CCc1ccccc1`, the “activity change, negative = inhibition” value was 21.6%.

Regarding `N[C@@H]1C[C@H]1c1ccccc1`, the “activity change, negative = inhibition” value is 6.43%.

As for `CC[C@@H](CO)NC(=O)[C@@H]1C=C2c3cccc4[nH]cc(c34)C[C@H]2N(C)C1`, the “activity change, negative = inhibition” value is -0.0264%.

For `COc1ccc(C(CN(C)C)C2(O)CCCCC2)cc1` (stereo not given), the “activity change, negative = inhibition” value was 20.2%.

Consider `CCC(=O)C(CC(C)N(C)C)(c1ccccc1)c1ccccc1` (stereo not given), for which the “activity change, negative = inhibition” value is -8.83% [at 128 µM].

Turning to `c1ccc2c(c1)Nc1ccccc1S2`, the Potency result was “inactive”.

Turning to `CCC(C(N)=O)N1CCCC1=O` (stereo not given), the “activity change, negative = inhibition” value is -6.45%.

As for `O=c1oc2ccccc2c(O)c1C(CC(O)c1ccc(-c2ccc(Br)cc2)cc1)c1ccccc1` (stereo not given), the Potency was 8.91 µM (active).

On to `CC(C)NCC(O)c1ccccc1Cl` (stereo not given), for which the “activity change, negative = inhibition” value was 13.1%.

For the origin of these results see PubChem BioAssay (NCATS).
